# Laboratory results published in PubChem BioAssay.
# For some assays here: Potency and affinity values are given separately. Activity calls are given as the source filed them. Unless noted, how the calls were made is not given here.
# Key:
# [1] = molecular target: 6-phosphogluconate dehydrogenase, decarboxylating (Homo sapiens) (UniProt P52209); assay: 6PGD enzyme inhibitors, primary screen, biochemical, human, recombinant enzyme, NADPH absorbance (AID 1159550;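 active means at least 20% inhibition of 6-phosphogluconate dehydrogenase activity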); conditions: recombinant 6PGD, NADPH absorbance 341 nm; at 10 µM; stronger effect = higher value
# Sequence of 6-phosphogluconate dehydrogenase, decarboxylating (Homo sapiens) (P52209 whole entry, looked up): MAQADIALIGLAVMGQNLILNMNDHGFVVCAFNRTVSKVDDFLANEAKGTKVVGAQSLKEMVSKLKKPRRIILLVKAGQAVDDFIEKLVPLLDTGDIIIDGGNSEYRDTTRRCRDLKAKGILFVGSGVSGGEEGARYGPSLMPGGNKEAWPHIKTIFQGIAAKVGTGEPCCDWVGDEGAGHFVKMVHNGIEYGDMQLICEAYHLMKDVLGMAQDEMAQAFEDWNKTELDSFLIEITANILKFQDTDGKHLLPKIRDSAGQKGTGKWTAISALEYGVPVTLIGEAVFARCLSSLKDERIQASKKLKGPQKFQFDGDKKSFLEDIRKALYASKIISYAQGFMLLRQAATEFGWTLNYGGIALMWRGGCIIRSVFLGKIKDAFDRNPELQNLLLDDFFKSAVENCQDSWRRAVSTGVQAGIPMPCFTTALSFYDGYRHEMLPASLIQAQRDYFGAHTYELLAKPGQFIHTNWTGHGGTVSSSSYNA
# [2] = differential killing of epithelial or mesenchymal cells, primary screen, imaging, PC-3E GFP, TEM4-18 mCherry, co-culture (AID 1345086;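 active means compounds killing one labelled cell type while sparing the other, by normalised counts and ratio limits, not self-fluorescent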;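 on all read-outs here: cells exposed to compound for 72 h before imaging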;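 on red/green cell ratio (normalised): normalised mesenchymal count divided by normalised epithelial count so high means epithelial killing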); conditions: imaging cell counts, at 1 µM; for red/green cell ratio (normalised): actives lie on both sides
# [3] = test system: Aerobactin synthetase IucA (Klebsiella pneumoniae hvKP1); assay: Biochemical IucA enzyme inhibition primary screen of the Spectrum library (AID 1346200); conditions: malachite green pyrophosphate, A620, at 8 µM, stronger effect = lower value;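 further: 100% = wells without compound and 0% = wells lacking enzyme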
# [4] = molecular target: Mitogen-activated protein kinase 7 (Homo sapiens) (UniProt Q13164); assay: ERK5 transactivation activators in reporter cells, primary screen, cell-based, HTS (AID 1508626;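 active means luciferase signal above three times the same-plate solvent-only control wells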;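 further: luciferase driven by Gal4-ERK5 fusion binding five Gal4 sites before minimal TATA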); conditions: HeLa Gal4-ERK5 transactivation, 18 h, at 5 µM, stronger effect = higher value
# Sequence of Mitogen-activated protein kinase 7 (Homo sapiens) (Q13164 whole entry, looked up, the tested form may be a part): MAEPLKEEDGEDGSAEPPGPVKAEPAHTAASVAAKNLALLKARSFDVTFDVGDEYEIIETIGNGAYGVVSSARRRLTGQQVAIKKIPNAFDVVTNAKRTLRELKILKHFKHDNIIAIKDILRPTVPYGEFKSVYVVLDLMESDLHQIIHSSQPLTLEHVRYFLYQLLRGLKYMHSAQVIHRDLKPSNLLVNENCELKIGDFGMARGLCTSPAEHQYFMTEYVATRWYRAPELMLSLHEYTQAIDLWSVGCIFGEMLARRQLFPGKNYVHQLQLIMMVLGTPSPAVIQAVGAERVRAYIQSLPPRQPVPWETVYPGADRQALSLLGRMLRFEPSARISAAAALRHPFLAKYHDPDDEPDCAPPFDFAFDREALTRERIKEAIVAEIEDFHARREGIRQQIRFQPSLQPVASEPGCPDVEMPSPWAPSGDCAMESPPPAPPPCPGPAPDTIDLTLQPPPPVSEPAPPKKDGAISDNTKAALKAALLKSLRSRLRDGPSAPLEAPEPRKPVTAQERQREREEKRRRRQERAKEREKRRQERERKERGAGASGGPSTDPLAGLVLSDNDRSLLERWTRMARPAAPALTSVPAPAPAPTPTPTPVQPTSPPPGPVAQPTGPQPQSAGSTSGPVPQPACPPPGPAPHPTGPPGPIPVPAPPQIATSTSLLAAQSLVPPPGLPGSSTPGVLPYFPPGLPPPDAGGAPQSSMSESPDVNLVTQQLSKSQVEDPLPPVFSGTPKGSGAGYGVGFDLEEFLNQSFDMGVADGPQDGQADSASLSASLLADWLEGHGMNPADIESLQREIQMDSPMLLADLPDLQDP
# [5] = polyglutamine-triggered caspase-3 activation inhibitors, cell-based (AID 1583); conditions: polyglutamine-induced caspase-3 activation, cell assay; stronger effect = higher value;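 tested at 10 µM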
# [6] = suppressors of polyQ aggregation in yeast, 75Q-TubU reporter (AID 1593); conditions: Yeast 75Q polyglutamine aggregation reporter
# [7] = rescue of polyQ-huntingtin neuronal dysfunction in worms, whole organism, C. elegans mechanosensory neurons, N-terminal huntingtin (AID 1599); conditions: touch response, stronger effect = higher value
# [8] = inhibitors of mitochondrial cytochrome c release, biochemical, purified mitochondria (AID 1603); conditions: stronger effect = lower value;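 further: mouse liver mitochondria challenged with calcium chloride; signal normalized to the plate average as 100%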
# [9] = inhibitors of polyQ protein aggregation (AID 1604); conditions: polyglutamine-induced protein aggregation inhibition assay; stronger effect = higher value; tested at 2.5 µM
# [10] = enhancers of glutamate uptake in motor neurons, MN-1 cell line (AID 1612); conditions: MN-1 motor neuron cells, stronger effect = higher value;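 further: tested at 1 µM final; 0% = mean of DMSO vehicle wells on each plate; positive means more glutamate uptake than control and negative means less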
# [11] = reducers of polyQ inclusions in PC12 cells, cell-based, NGF-treated PC12, GFPQ80 (AID 1614); conditions: PC12 NGF-treated GFP-polyQ80 inclusion reduction;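 further: lower means fewer inclusions and 0 means no inclusions at all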
# [12] = suppressors of polyglutamine aggregation in yeast, 75Q-TubH (AID 1616); conditions: S. cerevisiae 75Q-TubH polyglutamine aggregation suppression; stronger effect = higher value
# [13] = measured here: epithelial PC-3E GFP cell survival
# [14] = measured here: mesenchymal TEM4-18 mCherry cell survival
# [15] = counts scaled to control wells, 1 = unselective
structure (smiles),measurement,setting,value
COc1cc([C@@H]2c3cc4c(c(O)c3C[C@H]3COC(=O)[C@@H]32)OCO4)cc(OC)c1OC,inhibition,[1],-17.8% (inactive)
same,red/green cell ratio (normalised),[2],0.83 (inactive)
same,normalised cell number,[2]; [13],0.2
same,normalised cell number,[2]; [14],0.16
same,activity remaining,[3],116% (inactive)
same,luciferase signal,[4],16 AU (inactive)
CC1(C)C(=O)[C@@H]2O[C@@H]2[C@@]2(C)C1C[C@@H](O)[C@]1(C)C2CC[C@@]2(C)[C@H](c3ccoc3)OC(=O)C3OC321 (stereo not given in full),inhibition,[1],4.53% (inactive)
same,red/green cell ratio (normalised),[2],1.01 (inactive)
same,normalised cell number,[2]; [13],1.01
same,normalised cell number,[2]; [14],1.01
same,activity remaining,[3],96.1% (inactive)
same,luciferase signal,[4],24 AU (inactive)
CN1CCCCC1c1ccc(-c2cccnc2)nc1 (stereo not given),inhibition,[1],-0.658% (inactive)
same,red/green cell ratio (normalised),[2]; [15],1.09 (inactive)
same,normalised cell number,[2]; [13],0.96
same,normalised cell number,[2]; [14],1.04
same,activity remaining,[3],113% (inactive)
same,luciferase signal,[4],52 AU (inactive)
O=[N+]([O-])c1ccc(O)c([N+](=O)[O-])c1,inhibition,[1],-2.82% (inactive)
same,red/green cell ratio (normalised),[2],0.86 (inactive)
same,normalised cell number,[2]; [13],1.08
same,normalised cell number,[2]; [14],0.93
same,activity remaining,[3],110% (inactive)
same,luciferase signal,[4],44 AU (inactive)
COc1c2c(cc3c1OCO3)CC[N+](C)=C2,inhibition,[1],8.25% (inactive)
same,red/green cell ratio (normalised),[2]; [15],1.03 (inactive)
same,normalised cell number,[2]; [13],0.97
same,normalised cell number,[2]; [14],1
same,activity remaining,[3],99.6% (inactive)
same,luciferase signal,[4],20 AU (inactive)
CC(=O)Oc1c2c(c(CC=C(C)C)c3c1C(=O)C1=C[C@@H]4CC5C(C)(C)OC(C/C=C(\C)C(=O)O)(C4=O)[C@@]15O3)OC(C)(CCC=C(C)C)C=C2 (stereo not given in full),inhibition,[1],23.4% (active)
same,red/green cell ratio (normalised),[2]; [15],0.83 (inactive)
same,normalised cell number,[2]; [13],1.18
same,normalised cell number,[2]; [14],0.98
same,activity remaining,[3],120% (inactive)
same,luciferase signal,[4],140 AU (inactive)
COc1cc2c(cc1OC)[C@@H]1C(=O)c3ccc4oc(C(C)C)cc4c3O[C@@H]1CO2,inhibition,[1],4.17% (inactive)
same,red/green cell ratio (normalised),[2],0.79 (inactive)
same,normalised cell number,[2]; [13],1.25
same,normalised cell number,[2]; [14],0.98
same,activity remaining,[3],104% (inactive)
same,luciferase signal,[4],76 AU (inactive)
Cc1[nH]c2ccccc2c1CN(C)C,inhibition,[1],-5.39% (inactive)
same,red/green cell ratio (normalised),[2],0.92 (inactive)
same,normalised cell number,[2]; [13],0.99
same,normalised cell number,[2]; [14],0.91
same,activity remaining,[3],101% (inactive)
same,luciferase signal,[4],44 AU (inactive)
COc1cc2c(cc1OC)[C@@H]1C(=O)c3ccc(OC)c(CC=C(C)C)c3O[C@@H]1CO2,inhibition,[1],18.8% (inactive)
same,red/green cell ratio (normalised),[2],0.91 (inactive)
same,normalised cell number,[2]; [13],0.87
same,normalised cell number,[2]; [14],0.8
same,activity remaining,[3],109% (inactive)
same,luciferase signal,[4],68 AU (inactive)
C/C=C/c1ccc2c(c1)OCO2,inhibition,[1],-4.44% (inactive)
same,red/green cell ratio (normalised),[2],0.96 (inactive)
same,normalised cell number,[2]; [13],1.11
same,normalised cell number,[2]; [14],1.06
same,activity remaining,[3],80.6% (inactive)
same,luciferase signal,[4],296 AU (active)
CC(C)=CCCC1(C)C=Cc2c(O)c3c(c(CC=C(C)C)c2O1)OC12C(CC4CC1C(C)(C)OC2(C/C=C(/C)C(=O)O)C4O)C3=O (stereo not given),inhibition,[1],-6.13% (inactive)
same,red/green cell ratio (normalised),[2],1.11 (inactive)
same,normalised cell number,[2]; [13],0.96
same,normalised cell number,[2]; [14],1.07
same,activity remaining,[3],119% (inactive)
same,luciferase signal,[4],96 AU (inactive)
N#C/C(=C\c1cccc(O)c1)C(=O)O,inhibition,[5],16.4%
same,score,[6],1.48
same,rescue above control,[7],-1.13
same,cytochrome c release ratio,[8],2.28
same,inhibition of aggregation,[9],58.6%
same,glutamate uptake change,[10],-1.74%
same,inclusion score,[11],2
same,aggregation suppression score,[12],1.54
same,inhibition,[1],11.3% (inactive)
same,red/green cell ratio (normalised),[2],0.88 (inactive)
same,normalised cell number,[2]; [13],1.09
same,normalised cell number,[2]; [14],0.96
same,activity remaining,[3],104% (inactive)
same,luciferase signal,[4],128 AU (inactive)
